According to PubChem BioAssay:
The source made the active and inactive calls.

Legend:
[1] = binders of probe aFSTL3 on microarray, primary screen, stem cell growth factor project, biochemical, small-molecule microarray, fluorescence 635/667 (AID 1064); settings: higher = more signal;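 also: measures binding of the biotinylated anti-FSTL3 antibody to printed compounds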
[2] = binders from COS7 lysate, DM2A8 probe, primary screen, torsin A project, cell lysate, small-molecule microarray, fluorescence 635/667 (AID 1065); settings: higher = more signal, COS7 lysate expressing mutant human TOR1A
[3] = binders of probe aFGF2 on microarray, primary screen, stem cell growth factor project, biochemical, small-molecule microarray, fluorescence 635/667 (AID 1067); settings: higher = more signal;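 also: measures binding of biotinylated aFGF2 protein to printed compounds on slides; z-score merges feature fluorescence and signal-to-noise across triplicate slides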
[4] = binders of probe aFGF10 on microarray, primary screen, stem cell growth factor project, biochemical, small-molecule microarray, fluorescence 635/667 (AID 1071); settings: higher = more signal;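 also: score merges 667 nm spot intensity and signal to noise from triplicate slides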
[5] = target: Neurogenic locus notch homolog protein 2 (Homo sapiens) (UniProt Q04721); experiment: Notch2 binders on small-molecule microarrays, primary screen, biochemical, small-molecule microarray, 635 nm fluorescence, stem cell growth factors (AID 1073); settings: Notch2 binding, higher = more signal
Neurogenic locus notch homolog protein 2 (Homo sapiens), sequence (Q04721 whole entry, looked up, canonical isoform): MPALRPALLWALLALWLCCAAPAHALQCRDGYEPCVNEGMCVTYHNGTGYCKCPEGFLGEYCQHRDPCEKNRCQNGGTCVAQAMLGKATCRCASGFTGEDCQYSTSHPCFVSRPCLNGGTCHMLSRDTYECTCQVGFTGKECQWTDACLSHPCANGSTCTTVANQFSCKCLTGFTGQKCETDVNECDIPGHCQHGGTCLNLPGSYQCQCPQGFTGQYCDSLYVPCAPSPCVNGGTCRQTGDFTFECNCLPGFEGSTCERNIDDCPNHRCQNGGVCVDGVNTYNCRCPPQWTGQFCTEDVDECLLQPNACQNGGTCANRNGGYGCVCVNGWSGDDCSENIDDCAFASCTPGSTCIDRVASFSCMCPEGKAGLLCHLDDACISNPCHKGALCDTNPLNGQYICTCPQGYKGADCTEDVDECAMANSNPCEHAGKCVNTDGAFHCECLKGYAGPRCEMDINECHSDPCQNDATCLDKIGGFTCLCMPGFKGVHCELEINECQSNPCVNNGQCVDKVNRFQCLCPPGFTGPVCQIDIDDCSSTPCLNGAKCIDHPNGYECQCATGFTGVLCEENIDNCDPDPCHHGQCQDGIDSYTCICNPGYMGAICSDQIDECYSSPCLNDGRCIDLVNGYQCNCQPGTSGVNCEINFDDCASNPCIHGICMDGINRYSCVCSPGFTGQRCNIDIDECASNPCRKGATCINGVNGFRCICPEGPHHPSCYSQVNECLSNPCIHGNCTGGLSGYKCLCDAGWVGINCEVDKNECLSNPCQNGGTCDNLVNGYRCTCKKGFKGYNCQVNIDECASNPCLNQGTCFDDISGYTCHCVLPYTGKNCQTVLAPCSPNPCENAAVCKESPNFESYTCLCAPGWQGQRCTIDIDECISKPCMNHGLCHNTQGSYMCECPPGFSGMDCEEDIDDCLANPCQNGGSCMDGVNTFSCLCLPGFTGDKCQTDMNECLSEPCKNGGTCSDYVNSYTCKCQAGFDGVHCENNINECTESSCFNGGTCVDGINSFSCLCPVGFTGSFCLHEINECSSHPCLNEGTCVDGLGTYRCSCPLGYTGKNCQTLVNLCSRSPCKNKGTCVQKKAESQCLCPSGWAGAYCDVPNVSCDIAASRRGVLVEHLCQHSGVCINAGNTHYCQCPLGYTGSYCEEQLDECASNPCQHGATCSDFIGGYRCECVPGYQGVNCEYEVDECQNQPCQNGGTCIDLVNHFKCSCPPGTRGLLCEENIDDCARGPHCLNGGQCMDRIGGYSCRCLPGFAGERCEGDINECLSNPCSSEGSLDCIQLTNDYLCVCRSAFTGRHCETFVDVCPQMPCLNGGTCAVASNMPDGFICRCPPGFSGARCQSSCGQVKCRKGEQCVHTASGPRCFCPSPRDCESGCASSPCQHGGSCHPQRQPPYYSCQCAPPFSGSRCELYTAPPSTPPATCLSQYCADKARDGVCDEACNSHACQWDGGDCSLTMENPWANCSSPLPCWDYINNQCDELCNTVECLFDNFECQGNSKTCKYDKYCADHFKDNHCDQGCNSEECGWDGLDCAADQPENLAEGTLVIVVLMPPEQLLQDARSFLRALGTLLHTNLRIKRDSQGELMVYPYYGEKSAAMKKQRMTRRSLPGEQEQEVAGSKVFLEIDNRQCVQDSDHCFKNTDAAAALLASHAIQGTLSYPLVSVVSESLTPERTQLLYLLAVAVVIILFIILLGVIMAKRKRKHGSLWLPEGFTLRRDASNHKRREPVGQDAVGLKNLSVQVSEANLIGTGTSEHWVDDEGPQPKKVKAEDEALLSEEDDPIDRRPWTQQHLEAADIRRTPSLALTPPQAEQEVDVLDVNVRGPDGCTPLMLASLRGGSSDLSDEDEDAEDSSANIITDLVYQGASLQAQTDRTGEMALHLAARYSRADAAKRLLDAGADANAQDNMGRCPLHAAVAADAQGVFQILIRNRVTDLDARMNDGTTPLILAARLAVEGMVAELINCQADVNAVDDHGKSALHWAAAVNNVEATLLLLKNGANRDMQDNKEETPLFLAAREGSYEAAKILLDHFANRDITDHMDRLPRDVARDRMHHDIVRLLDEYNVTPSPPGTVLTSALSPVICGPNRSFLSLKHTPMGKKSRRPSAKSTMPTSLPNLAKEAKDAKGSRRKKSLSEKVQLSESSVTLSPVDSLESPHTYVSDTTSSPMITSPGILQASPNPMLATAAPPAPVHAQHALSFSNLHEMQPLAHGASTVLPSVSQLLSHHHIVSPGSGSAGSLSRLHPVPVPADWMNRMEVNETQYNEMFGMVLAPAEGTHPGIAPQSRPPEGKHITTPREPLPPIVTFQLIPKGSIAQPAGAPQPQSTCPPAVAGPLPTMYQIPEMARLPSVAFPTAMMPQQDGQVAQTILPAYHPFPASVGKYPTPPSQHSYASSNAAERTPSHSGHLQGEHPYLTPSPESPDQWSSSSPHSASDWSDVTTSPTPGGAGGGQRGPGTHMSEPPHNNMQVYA

[6] = target: Pro-neuregulin-1, membrane-bound isoform (Homo sapiens) (UniProt Q02297); experiment: NRG1 binders on small-molecule microarrays, primary screen, psychiatric disease protein project, biochemical, small-molecule microarray, fluorescence 635/667 (AID 1075); settings: NRG1 binding, 635 nm fluorescence, higher = more signal;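 also: score combines 667 nm spot fluorescence with signal to noise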
Pro-neuregulin-1, membrane-bound isoform (Homo sapiens), sequence (Q02297 whole entry, looked up, the tested form may be a part, canonical isoform): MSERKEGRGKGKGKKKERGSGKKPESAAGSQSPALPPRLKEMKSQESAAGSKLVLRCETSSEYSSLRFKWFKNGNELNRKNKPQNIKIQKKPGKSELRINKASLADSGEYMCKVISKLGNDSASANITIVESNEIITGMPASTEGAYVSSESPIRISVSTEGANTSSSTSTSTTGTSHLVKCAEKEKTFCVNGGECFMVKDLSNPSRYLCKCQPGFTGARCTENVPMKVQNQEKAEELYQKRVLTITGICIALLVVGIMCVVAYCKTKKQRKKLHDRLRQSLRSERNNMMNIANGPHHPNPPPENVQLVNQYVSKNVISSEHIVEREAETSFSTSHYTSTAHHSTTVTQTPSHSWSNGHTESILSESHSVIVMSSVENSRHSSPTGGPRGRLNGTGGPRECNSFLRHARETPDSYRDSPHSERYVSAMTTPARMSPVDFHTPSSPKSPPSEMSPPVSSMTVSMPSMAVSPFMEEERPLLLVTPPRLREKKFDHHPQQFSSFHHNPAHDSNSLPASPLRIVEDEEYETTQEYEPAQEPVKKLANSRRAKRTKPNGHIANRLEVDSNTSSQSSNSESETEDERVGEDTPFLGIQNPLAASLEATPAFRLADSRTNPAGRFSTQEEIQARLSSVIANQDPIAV

[7] = system: Neuregulin-1 EGF-like domain; experiment: binders of neuregulin-1 EGF-like domain, primary screen, biochemical, small-molecule microarray, 635 nm fluorescence (AID 1081); settings: small-molecule microarray binding, higher = more signal;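 also: binding of the protein to compounds printed on small-molecule microarray slides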
[8] = FRG1 promoter luciferase signal modulators, primary screen, FRG1 inhibition for FSHD, cell-based, C2C12 myotubes, firefly/Renilla luciferase, luminescence (AID 1084); settings: higher = more signal, called active from +8 up or from −8 down
[9] = binders of probe aFST on microarray, primary screen, stem cell growth factor project, biochemical, small-molecule microarray, fluorescence 635/667 (AID 1086); settings: higher = more signal;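 also: score merges 667 nm fluorescence with signal-to-noise of each printed compound spot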
[10] = binders of probe aHhip on microarray, primary screen, stem cell growth factor project, biochemical, small-molecule microarray, fluorescence 635/667 (AID 1087); settings: higher = more signal;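 also: score merges spot fluorescence at 667nm with spot signal to noise ratio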
[11] = system: PRMT1 (protein arginine N-methyltransferase 1); experiment: PRMT1 binders on small-molecule microarrays, primary screen, biochemical, small-molecule microarray, 635 nm fluorescence (AID 1088); settings: small-molecule microarray binding, higher = more signal;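 also: binding of Prmt1 protein to compounds spotted on small-molecule microarray slides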
[12] = yeast growth modulation, basal conditions, primary screen, YJM789 clinical isolate, OD600, 24 h (AID 1089);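 also: growth of clinical yeast isolate S. cerevisiae YJM 789 seeded 1000 cells per well; test concentration not given here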; settings: S. cerevisiae YJM789 growth, higher = more signal, called active from +8 up or from −8 down
[13] = fission yeast growth modulation, primary screen, strain 972, OD600, 24 h, no modulator (AID 1090);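 also: basal condition with compound alone and no growth modifier present; test concentration not given here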; settings: S. pombe 972 growth, higher = more signal, called active from +8 up or from −8 down
[14] = S. cerevisiae growth modulation with rapamycin, primary screen, strain BY4716, OD600, 96 h (AID 1091); settings: higher = more signal, called active from +8 up or from −8 down; also: test concentration not given here
[15] = target: Torsin-1A-interacting protein 2 (Homo sapiens) (UniProt Q8NFQ8); experiment: LULL1 binders on small-molecule microarray, primary screen, cell lysate, human LULL1 lysate, 635/667 nm fluorescence (AID 1092); settings: hLULL1 lysate binding, 635 nm fluorescence, higher = more signal;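 also: probe is lysate of COS7 cells overexpressing human LULL1; score merges per-feature 667 nm fluorescence with signal-to-noise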
Torsin-1A-interacting protein 2 (Homo sapiens), sequence (Q8NFQ8 whole entry, looked up): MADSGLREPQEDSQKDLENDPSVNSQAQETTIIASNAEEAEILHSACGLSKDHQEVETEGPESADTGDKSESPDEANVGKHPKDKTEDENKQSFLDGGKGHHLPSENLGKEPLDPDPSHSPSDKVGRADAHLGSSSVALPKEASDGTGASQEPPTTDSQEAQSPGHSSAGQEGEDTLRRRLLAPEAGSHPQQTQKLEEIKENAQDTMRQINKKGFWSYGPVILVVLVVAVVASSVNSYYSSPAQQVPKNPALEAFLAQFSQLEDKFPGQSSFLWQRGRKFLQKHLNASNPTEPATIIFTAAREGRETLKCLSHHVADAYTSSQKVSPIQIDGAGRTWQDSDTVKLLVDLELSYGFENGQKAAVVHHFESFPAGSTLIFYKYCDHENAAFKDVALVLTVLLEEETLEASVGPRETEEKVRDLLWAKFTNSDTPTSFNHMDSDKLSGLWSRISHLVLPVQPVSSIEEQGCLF

[16] = E. coli growth modulation, two-sided OD650, primary screen, E. coli filamentation project, strain DRC41, 24 h (AID 1093); settings: OD650, 24 h, higher = more signal, called active from +8 up or from −8 down;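 also: MC1000 strain lacking acrAB efflux and sulA so SOS filamentation is blocked; test concentration not given here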
[17] = small-molecule microarray binders of probe aLefty2, primary screen, biochemical, biotinylated probe, 635/667 nm fluorescence (AID 1094); settings: higher = more signal;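 also: score merges spot fluorescence near 667 nm with spot signal-to-noise ratio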
[18] = system: Noggin (protein binding on small-molecule microarray); experiment: Noggin binders on small-molecule microarray, primary screen, biochemical, 635/667 nm fluorescence (AID 1095); settings: 635 nm fluorescence, higher = more signal;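 also: score merges 667 nm feature fluorescence with signal to noise over triplicate slides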
[19] = target: Neurogenic locus notch homolog protein 3 (Homo sapiens) (UniProt Q9UM47); experiment: NOTCH3 binders on small-molecule microarray, primary screen, biochemical, 635/667 nm fluorescence (AID 1096); settings: NOTCH3 binding, 635 nm fluorescence, higher = more signal
[20] = small-molecule microarray binders of probe aEGFR, primary screen, biochemical, biotinylated probe, 635/667 nm fluorescence (AID 1097); settings: higher = more signal;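 also: probe is a biotinylated anti-EGFR antibody binding compounds printed on slides; score combines fluorescence near 667 nm and signal to noise of each spot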

SMILES	composite z-score [1]	composite z-score [2]	composite z-score [3]	composite z-score [4]	composite z-score [5]	composite z-score [6]	composite z-score [7]	z-score [8]	composite z-score [9]	composite z-score [10]	composite z-score [11]	z-score [12]	z-score [13]	z-score [14]	composite z-score [15]	z-score [16]	composite z-score [17]	composite z-score [18]	composite z-score [19]	composite z-score [20]
CCOC(=O)[C@H](CC(C)C)NC(=O)CCC1CC(OC(=O)NCc2ccc3c(c2)OCO3)CC2(CCCC(COC(=O)NCCC(C)C)O2)O1 (stereo not given in full)	-0.495	-0.146	-0.119	0.01	-0.195	0.169	0.312	1.38 (inactive)	-0.11	-0.291	0.145	0.138 (inactive)	0.991 (inactive)	-0.511 (inactive)	-0.222	0.796 (inactive)	-0.193	0.482	0.24	-0.0828
C#CCCCON=C1C[C@@H](O)[C@@H](O)[C@@H]2[C@@H]3C(=O)N([C@@H](C)c4ccccc4)C(=O)[C@@H]3CC[C@@H]12	-0.0065	-0.318	-0.17	-0.46	-0.351	-0.191	-0.934	0.0665 (inactive)	-0.069	-0.267	-0.0587	0.837 (inactive)	1.4 (inactive)	1.26 (inactive)	-0.148	0.761 (inactive)	-0.161	-0.225	-0.746	-0.1
CC(C)=NO[C@H](C)c1cn([C@@H]2COC[C@H]2O)nn1	-0.517	-0.276	-0.163	0.517	0.712	0.0493	0.305	-0.807 (inactive)	0.362	-0.0618	0.629	-0.173 (inactive)	-1.02 (inactive)	0.127 (inactive)	0.242	0.132 (inactive)	-0.0936	0.683	0.562	0.0102
CCOC(=O)[C@H](Cc1ccccc1)NC(=O)CCC1CC(OC(=O)NCc2ccc3c(c2)OCO3)CC2(CCCC(COC(=O)NCCOc3ccccc3)O2)O1 (stereo not given in full)	-0.288	0.474	-0.051	0.378	0.896	0.833	1.08	1.17 (inactive)	0.672	-0.0994	1.48	0.0339 (inactive)	0.486 (inactive)	0.576 (inactive)	1.31	0.196 (inactive)	-0.0446	0.484	1.12	0.0436
C[C@@H]1C=CCC(=O)OC[C@H](C)C(=O)N[C@@H](Cc2ccccc2)C(=O)OC1	-0.553	1.31	-0.245	0.294	0.443	-0.302	0.422	-0.514 (inactive)	0.0347	0.605	-0.431	0.214 (inactive)	-1.06 (inactive)	-0.0603 (inactive)	0.146	-0.234 (inactive)	-0.192	0.79	-0.019	-0.0513
C=C(C)C(=O)OC[C@H]1CN2[C@@H](CC[C@@H](C)[C@@H]2c2ccc(Br)cc2)C(=O)O1	-0.223	0.123	-0.166	0.113	-0.283	0.199	0.0297	0.402 (inactive)	-0.155	-0.0618	0.164	0.0739 (inactive)	-3.38 (inactive)	-0.424 (inactive)	0.162	0.436 (inactive)	-0.166	0.195	-0.775	-0.144
CCOC(=O)CCN1C(=O)[C@H]2[C@H]3[C@H](O)[C@H](O)CC(=NOCC=C(C)CCC=C(C)C)[C@@H]3CC[C@H]2C1=O	0.149	1.13	-0.133	0.84	0.845	0.258	0.658	-0.594 (inactive)	0.42	0.0515	0.316	-1.28 (inactive)	0.237 (inactive)	-0.44 (inactive)	1.01	6.79 (inactive)	-0.197	0.742	0.808	-0.0415
CO[C@@H](C(C)C)[C@@H](C)C1OC(=O)CC1O (stereo not given in full)	-0.156	-0.126	-0.15	0.0406	-0.402	-0.361	0.625	0.35 (inactive)	-0.192	-0.0193	-0.255	0.0031 (inactive)	0.0183 (inactive)	-0.582 (inactive)	0.338	0.457 (inactive)	-0.161	-0.614	-0.716	-0.195
CC(C)CON=C1C[C@@H](O)[C@@H](O)[C@@H]2[C@@H]3C(=O)N(c4ccc(F)cc4F)C(=O)[C@@H]3CC[C@@H]12	-0.527	0.118	-0.0502	0.345	0.429	0.984	0.557	0.581 (inactive)	0.283	-0.0994	0.601	0.0347 (inactive)	-0.786 (inactive)	-0.733 (inactive)	0.956	1.24 (inactive)	-0.212	0.344	0.898	-0.026
C[C@H]1CC[C@H]2C(=O)OC(COc3ccc(C(C)(C)C)cc3)CN2[C@@H]1c1ccc(Br)cc1 (stereo not given in full)	-0.373	-0.52	-0.169	0.62	-0.123	0.449	1.05	0.458 (inactive)	-0.0895	-0.0618	1.02	-0.498 (inactive)	-17.9 (active)	-1.73 (inactive)	1.25	1.24 (inactive)	-0.139	0.756	0.165	-0.175
